# Measured values as given in PMC4552634, “A New Set of Chemical Starting Points with Plasmodium falciparum Transmission-Blocking Potential for Antimalarial Drug Discovery” (PLoS ONE, 2015).
# About 3,200 (25%) of roughly 13,000 compounds showed an effect of 50% or more. This is one part of the list.
# Tested on: P. falciparum stage V gametocytes
# Set-up: BacTiter-Glo ATP luminescence viability of purified stage V gametocytes in 384-well plates, per cent inhibition versus DMSO
# Details: 48 h, 5 µM; inhibitor
row,SMILES,% Inhibition [%]
1,COc1cc(OC)c(OC)cc1CN1CCC2(CC1)CN(Cc1ccc(Cl)c(Cl)c1)C(=O)O2 [TCMDC-132175],23.65
2,CCN(CCCN1CCCCC1)c1cc(C)nc(Nc2cccc3c2CCCC3)n1 [TCMDC-132431],65.25
3,CCOC(=O)c1[nH]c(-c2ccc(-c3ccccc3)cc2)nc1N [TCMDC-131797],-4.943
4,CCCNC(=O)CN1CN(c2ccccc2)C2(CCN(C(=O)c3ccc(C(C)(C)C)cc3)CC2)C1=O [TCMDC-125173],-65.45
5,O=C(NCC(CCCN1CCC(c2c[nH]c3ccccc23)CC1)c1ccccc1)Nc1ccc(Cl)c(Cl)c1 (stereo not drawn) [TCMDC-139507],-18.56
6,COc1ccc(CN2CCC(Oc3cccc(NC(=O)c4ccc(C(F)(F)F)cc4)c3)CC2)cc1 [TCMDC-133735],-21.77
7,COc1ccc(Cn2c(Nc3cccc(C(F)(F)F)c3)nc3cc(C(=O)NCCN4CCCC4)ccc32)cc1Cl [TCMDC-138532],-18.24
8,Cc1cccc(CC2CC(=O)N(c3ccc([N+](=O)[O-])cc3)C2=O)c1 (stereo not drawn) [TCMDC-125732],-3.627
9,CC(C)COc1cc(C(=O)Nc2cnc3ccccc3c2)ccc1[N+](=O)[O-] [TCMDC-139142],13.84
10,O=C(CCCCCNC(=O)c1ccc(O)c(-c2ccc(Cl)c(Cl)c2)c1)NCCN1CCCC1 [TCMDC-140826],-20.01
11,CO/C(=C\C=C\c1cc2cc(Cl)c(Cl)cc2[nH]1)C(=O)NCCCN1CCCC[C@H]1C [TCMDC-139058],98.53
12,Cc1ncc(CN2CCC(C(=O)Nc3ccc(-c4nc5ccccc5o4)cc3)CC2)s1 [TCMDC-124675],0.01985
13,COc1ccc(OCCCON2C(N)=NC(N)=NC2(C)C)cc1 [TCMDC-131727],-17.37
14,CCn1c(-c2nonc2N)nc2c(-c3cccc(NC(=O)Nc4ccc(Cl)cc4)c3)ncc(OCCCN)c21 [TCMDC-136152],102.5
15,Cc1cccc(-c2nc(Nc3ccncc3)c3ccc([N+](=O)[O-])cc3n2)n1 [TCMDC-134702],85.91
16,CN1CCC=C(C(=O)NCC(C)(C)c2nc(-c3ccc(Cl)c(O)c3)c(-c3ccncc3)[nH]2)C1 [TCMDC-140700],-7.132
17,CCN(CC)C(=O)C(=O)c1c[nH]c2ccc(Cl)cc12 [TCMDC-131976],21.68
18,COc1ccc(-c2cccc(NC(=O)c3cccc(C#N)c3)c2)cc1CN(C)CCN(C)C [TCMDC-133339],13.46
19,COc1ccc2nccc([C@@H](O)CN3CCC(NCc4ccc5c(c4)N(C)C(=O)CO5)CC3)c2c1 [TCMDC-141093],-7.365
20,Cc1cc(C)c2nc(N3CCC(C(=O)NCCCN4CCC(N5CCCCC5)CC4)CC3)sc2c1 [TCMDC-124448],62.4
21,Oc1c(C(Nc2nc3ccccc3s2)c2ccc(OC(F)F)cc2)ccc2cccnc12 (stereo not drawn) [TCMDC-124379],115.4
22,Nc1c(C(=O)NCCCCN2CCN(c3nsc4ccccc34)CC2)sc2ccccc12 [TCMDC-137254],-32.13
23,COc1cc2nc(N3CCC(CNC(=O)c4ccc(-c5ccc(C#N)cc5)cc4)CC3)nc(N)c2cc1OC [TCMDC-138713],15.4

row,SMILES,% Inhibition [%]
1,NC(N)=NN=Cc1c[nH]c2ccc(-c3ccccc3)cc12 [TCMDC-138961],-59.33
2,COCc1nc(-c2ccccc2)nc(N2CCN(C(=O)NC(C)C)CC2)c1Cc1ccccc1F [TCMDC-124782],9.126
3,Oc1ccc(CCNc2nc(NCc3ccccc3-c3cccc(Cl)c3)nc(N3CCNCC3)n2)cc1 [TCMDC-133784],-2.358
4,CC(=O)Nc1cccc(/C=C/C(=O)N2CCC(N3CCCCC3)CC2)c1 [TCMDC-141128],9.67
5,CCCCN1C(=O)C(c2ccccc2)(c2ccccc2)N=C1N [TCMDC-142007],12.88
6,COc1ccccc1N1CCN(Cc2c(NC(C)=O)sc(C)c2C)CC1 [TCMDC-124501],-13.75
7,CCn1c(C)c(C)c2cc(C(=O)Nc3ccon3)ccc21 [TCMDC-124915],28.52
8,Cc1ccc2c(=O)c3cc(C)ccc3[nH]c2c1 [TCMDC-138194],58.3
9,Cc1ccc(S(C)(=O)=O)cc1/C=C/C(=O)O [TCMDC-139220],3.947
10,OC(CNc1cccc(Cl)c1)Cn1c2ccc(Cl)cc2c2cc(Cl)ccc21 (stereo not drawn) [TCMDC-125716],20.85
11,Nc1nc(N)c2c(Oc3cccc4ccccc34)cccc2n1 [TCMDC-137739],-7.537
12,Oc1cccc(CCNCCCCCCNCCc2ccc(Cl)cc2)c1 [TCMDC-131285],116.7
13,COc1ccc2nccc(N3CCC(O)(CCNCc4ccc5c(n4)NC(=O)CO5)CC3)c2n1 [TCMDC-134564],-10.39
14,Cn1cc(-c2ccccc2C(=O)O)c(=O)c2cc(Cl)ccc21 [TCMDC-123861],6.577
15,COc1ccc(CNC2CCN(C)CC2)cc1-c1ccc(S(=O)(=O)NCc2ccccc2)s1 [TCMDC-132253],85.45
16,CN1CCN(Cc2ccc(-c3cc4c(Nc5ccc(OCc6cccc(F)c6)c(Cl)c5)ncnc4s3)[nH]2)CC1 [TCMDC-135458],-90.63
17,CCC(C)c1ccc(-n2c(Nc3ccccc3)nc3cc(S(N)(=O)=O)ccc32)cc1 (stereo not drawn) [TCMDC-135490],-10.42
18,C[C@H](Cc1ccc(OCCNC[C@H](O)c2cccc(Cl)c2)cc1)NC[C@H](O)c1ccc(Cl)c(Cl)c1 [TCMDC-131547],69.99
19,O=C1CCCN1CCCNCc1cccc(-c2cccc(-c3nc4ccc(F)cc4[nH]3)c2)c1 [TCMDC-132765],-41.49
20,O=S(=O)(c1ccccc1Cl)N1CCCCC(c2ccc(C(F)(F)F)cc2)=N1 [TCMDC-134532],-26.8
21,COc1ccc(N2CCN(c3nc(Nc4ccc(NC(C)=O)cc4)nc(N4CCCC4)n3)CC2)cc1 [TCMDC-123875],-17.97
22,c1cncc(CN2CCN(Cc3ccc(-c4ccc(-c5nc6ccccc6[nH]5)s4)cc3)CC2)c1 [TCMDC-136765],62.12
